Source: PubChem
A selection: hits, their analogues and other compounds. The true share with any hit is near 2.9%.
PAFAH1B2 FP inh = inhibitors of human PAFAH1B2; P68402; recombinant PAFAH1B2, FP-rhodamine activity probe, fluorescence polarization; inhibition, % at 3.39 µM; 340,000 tested, 1.2% active; AID 492953;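 active means inhibition above the mean of all tested compounds plus 3 SD, cut at about 24% in these data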;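 further: 0% = enzyme with DMSO and 100% = wells lacking PAFAH1B2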
Target sequence (P68402 whole entry, looked up): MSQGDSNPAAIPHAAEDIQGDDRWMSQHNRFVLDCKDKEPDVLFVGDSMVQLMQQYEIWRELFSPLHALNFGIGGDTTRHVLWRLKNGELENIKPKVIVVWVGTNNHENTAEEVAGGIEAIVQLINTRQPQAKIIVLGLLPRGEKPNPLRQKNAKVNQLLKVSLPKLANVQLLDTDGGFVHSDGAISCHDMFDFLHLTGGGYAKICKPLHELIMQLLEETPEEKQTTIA
EBNA-1 inh = blocks EBNA-1 binding to DNA | inhibition, % at 14.8 µM | EBNA-1 DNA binding, fluorescence polarization | 300,000 tested, 0.34% active; in the data active means inhibition above about 28%
pPAFAH inh = pPAFAH (human) enzyme inhibition; inhibition, % at 3.39 µM; Q13093; recombinant pPAFAH, FP-rhodamine probe fluorescence polarization; 330,000 tested, 1.5% active;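 active means inhibition above the mean inhibition across the screen plus 3 SD, cut at about 25% in these data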;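 further: inhibitors block binding of the rhodamine activity-based probe so polarization drops; 0% = enzyme with DMSO and 100% = wells lacking pPAFAH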
PAFAH2 inh = inhibitors of human PAFAH2; 340,000 tested, 0.99% active; recombinant PAFAH2, FP-rhodamine activity probe, fluorescence polarization; inhibition, % at 3.39 µM; Q99487;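 active means inhibition above the mean over all tested compounds plus 3 SD, cut at about 30% in these data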;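 further: inhibitors block probe labeling of enzyme so polarization drops; 0% = enzyme with DMSO and 100% = wells lacking PAFAH2 protein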
PAFAH1B3 inh = blocks human PAF acetylhydrolase 1B catalytic subunit 3 | recombinant PAFAH1B3, FP-rhodamine probe, fluorescence polarization | Q15102 | 340,000 tested, 0.28% active | inhibition, % at 3.39 µM;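 active means inhibition above the screen-wide average of all tested compounds plus 3 SD, cut at about 25% in these data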;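 further: 0% = enzyme with DMSO only and 100% = wells lacking PAFAH1B3 protein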
Target sequence (Q15102 whole entry, looked up): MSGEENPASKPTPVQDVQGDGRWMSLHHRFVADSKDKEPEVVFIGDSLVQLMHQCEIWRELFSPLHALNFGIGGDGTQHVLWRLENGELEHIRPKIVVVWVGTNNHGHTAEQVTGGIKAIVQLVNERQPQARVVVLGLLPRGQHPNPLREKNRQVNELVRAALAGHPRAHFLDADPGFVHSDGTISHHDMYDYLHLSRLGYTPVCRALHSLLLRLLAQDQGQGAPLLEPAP
ZTA counter = ZTA (EBV) inhibition in EBNA-1 counter-screen; P03206; ZTA-DNA binding, fluorescence polarization; 320,000 tested, 0.15% active; inhibition, % at 11 µM; in the data active means inhibition above about 33%
An asterisk follows results filed as active; x = no result given.

SMILES	PAFAH1B2 FP inh	EBNA-1 inh	pPAFAH inh	PAFAH2 inh	PAFAH1B3 inh	ZTA counter
O=C(COC(=O)C12CC3CC(CC(Br)(C3)C1)C2)Nc1ccc2[nH]c(=O)[nH]c2c1	37*	3	7	3	2	6
COc1ccc(Nc2ncnc3sc(-c4ccccc4)cc23)cc1OC	18	2	32*	-31	32*	1
CCC1(CC)NC(=O)N(CC(=O)Nc2sc3c(c2C(N)=O)CCC3)C1=O	2	0	28*	16	3	-7
CCC(OC(=O)c1nsc(Cl)c1Cl)C(=O)NCc1cccs1 (configuration not stated)	0	-7	28*	0	-1	8
Cc1ccc2cc(CCNS(=O)(=O)c3ccc(F)cc3)c(=O)[nH]c2c1	12	-1	-2	12	6	4
Cc1oc2ccc(OCc3ccc(F)cc3)cc2c1C(=O)O	25*	-8	-2	-2	-4	-10
O=[N+]([O-])c1ccc(O)c(/C=N/Nc2nc3ccccc3[nH]2)c1	35*	-4	12	-1	16	1
O=c1[nH]c(C2CCN(S(=O)(=O)c3ccc(C(F)(F)F)cc3)CC2)nc2c1nnn2Cc1ccccc1	8	-5	2	5	3	5
Cc1ccc(NC(=O)COc2coc(CN3CCc4ccccc4C3)cc2=O)c(C)c1	9	11	25*	4	8	-4
CCOC(=O)c1sc(NC(=O)c2cccc(S(=O)(=O)N3CCN(C)CC3)c2)cc1C	-4	-3	0	1	6	4
CN(C(=O)COC(=O)C(C)(C)Oc1ccc(Cl)cc1)c1c(N)n(Cc2ccccc2)c(=O)[nH]c1=O	5	1	29*	4	3	1
O=c1c2cc(NC(=S)NC3CCCCC3)ccc2nc2n1CCCCC2	28*	1	-3	6	2	8
COc1ccccc1NC(=O)c1cc2c(CO)cnc(C)c2oc1=Nc1ccc(OC)c(OC)c1	0	-7	25*	-4	12	-6
CCOC(=O)C1=C(C)Nc2nc(SCC(=O)OC)nn2C1c1cc(F)cc(F)c1 (configuration not stated)	4	7	1	2	2	1
Cc1ccc(-n2c(Cc3cccs3)nnc2SCC(=O)Nc2ccc(S(N)(=O)=O)cc2)cc1	7	-17	26*	9	8	0
COc1cccc(C(C(=O)NCC2CCCO2)N(C(=O)Cn2nnc3ccccc32)c2ccc(NC(C)=O)cc2)c1 (configuration not stated)	6	7	0	13	8	4
O=C(COC(=O)C1CCC1)NC(=O)c1ccccc1	5	-10	-5	16	9	-8
Oc1ccc(Cc2ccc(Cl)cc2)c(O)c1	72*	7	-5	0	6	9
COc1ccc(CNC(=O)C(=O)NCCC2CCCCN2S(=O)(=O)c2cccs2)cc1 (configuration not stated)	25*	-3	2	-2	-1	4
CCc1nnc(NC(=O)CC23CC4CC(CC(C4)C2)C3)s1	19	0	4	7	2	-9
COc1ccc(S(=O)(=O)N2CCN(C(=O)CCSc3ccccc3)CC2)cc1	17	x	4	7	-6	6
CCCn1c(SCC(=O)N(C)CC(=O)Nc2ccc(Cl)cc2)n[nH]c1=O	2	x	4	8	7	8
Cc1cccc(CS(=O)(=O)Cc2ccc(C(=O)NCCCN3CCCC3)o2)c1	-6	2	33*	-2	6	3
O=C(NCc1ccco1)c1cc2c(s1)CSC2	x	8	28*	x	x	9
COc1ccc(S(=O)(=O)N2CCOCC2)cc1NC(=O)Cc1ccc(Cl)c(Cl)c1	-3	2	4	21	3	-2
SMILES	PAFAH1B2 FP inh	EBNA-1 inh	pPAFAH inh	PAFAH2 inh	PAFAH1B3 inh	ZTA counter
O=C(COC(=O)c1cccc(Oc2ccccc2)c1)NCc1ccco1	1	-11	34*	36*	-5	-11
O=C(OCC(=O)N1CCN(C(=O)c2ccco2)CC1)c1cc(-c2ccco2)nc2ccccc12	5	9	31*	52*	3	2
CC(Oc1ccc(Br)cc1)C(=O)Nc1ccc(S(=O)(=O)Nc2nccs2)cc1 (configuration not stated)	28*	9	7	1	5	7
CCOc1ccc(N(CC(=O)NC2CCCC2)C(=O)CSc2nnc(COc3ccccc3)o2)cc1	1	-8	9	-2	4	-5
COc1ccc(C(=O)N/N=C/c2c[nH]c3ccccc23)cc1	7	-9	-1	9	7	9
CCNC(=S)NNC(=O)c1cc(-c2ccccc2C)nc2ccccc12	5	7	15	-4	8	5
COc1ccc2nc(SCC(=O)NC3CCCC3)c(C)cc2c1	2	-9	6	6	3	-8
CCN(CCn1cccn1)C(=O)C1CCC(=O)N(CCN2CCOCC2)C1 (configuration not stated)	6	-6	-2	-1	2	1
CCC1(c2ccc(F)cc2)NC(=O)N(CC(=O)NCc2ccccc2Cl)C1=O (configuration not stated)	9	0	2	5	10	-7
COc1cccc(C=NNC(=S)NN=Cc2cccc(OC)c2OC)c1OC	3	x	x	7	4	x
COc1ccccc1N(CC(=O)NCCSCc1ccc(C)cc1)S(=O)(=O)c1ccccc1	27*	-6	2	1	1	3
Cc1cccc(N=C2NC(=O)/C(=C/c3cccn3C)S2)c1C	3	2	32*	10	8	11
C=CCNC(=S)NNC(=O)c1cccc(Br)c1	7	-12	-4	-3	9	1
CCOC(=O)c1ccc(N2CCN(c3ccccc3F)CC2)c(NC(=O)Nc2cccc(OC)c2)c1	-8	-1	26*	-10	-22	-14
O=C(NC1CC1)C1Nc2ccc(OC(F)(F)F)cc2C2C=CCC12 (configuration not stated)	1	-6	6	3	1	-8
COc1ccc(NC(=O)CNc2ccccc2C(C)=O)cc1S(=O)(=O)N1CCOCC1	10	x	1	12	9	x
Cc1ccccc1NC1=C/C(=N\S(=O)(=O)c2cccs2)c2ccccc2C1=O	25*	8	21	40*	64*	15
COc1cc2c(cc1C1NC(=S)NC(C)=C1C(N)=O)CCCC2 (configuration not stated)	4	-6	-2	2	4	-8
Cn1c(-c2ccc(Br)o2)nc2cc(Br)ccc21	1	-7	-3	-3	3	6
N/C(=N\OC(=O)CCC1CCCCC1)c1cccc([N+](=O)[O-])c1	40*	-4	10	16	4	-8
CCN(Cc1nc2ccccc2c(=O)[nH]1)C(=O)c1cc2c(s1)CCCCC2	-1	x	-3	2	2	-6
COc1ccc(C(=O)O/N=C(/c2cccs2)C(C)(C)C)cc1	12	0	15	17	0	-7
O=C(O)c1ccc2c(c1)C(=O)N(c1cc([N+](=O)[O-])ccn1)C2=O	4	11	2	-12	2	9
